Test results from PubChem BioAssay AID382 (SGCOxCompounds, 2006).
Active and inactive are the calls of the source. The rule behind the calls is not given here.

Target: Dual specificity protein kinase CLK1 (Homo sapiens) (UniProt P49759)
Assay: CLK1 binders by thermal stabilization, biophysical, recombinant human kinase, DSF (AID 382)
Conditions: at 10 µM, protein 1.7 µM, buffer 10 mM HEPES, pH 7.5, NaCl 150 mM, with 50 µM L-Arg/L-Glu (1:1), stronger effect = higher value

Chain of Dual specificity protein kinase CLK1 (Homo sapiens) (P49759 whole entry, looked up): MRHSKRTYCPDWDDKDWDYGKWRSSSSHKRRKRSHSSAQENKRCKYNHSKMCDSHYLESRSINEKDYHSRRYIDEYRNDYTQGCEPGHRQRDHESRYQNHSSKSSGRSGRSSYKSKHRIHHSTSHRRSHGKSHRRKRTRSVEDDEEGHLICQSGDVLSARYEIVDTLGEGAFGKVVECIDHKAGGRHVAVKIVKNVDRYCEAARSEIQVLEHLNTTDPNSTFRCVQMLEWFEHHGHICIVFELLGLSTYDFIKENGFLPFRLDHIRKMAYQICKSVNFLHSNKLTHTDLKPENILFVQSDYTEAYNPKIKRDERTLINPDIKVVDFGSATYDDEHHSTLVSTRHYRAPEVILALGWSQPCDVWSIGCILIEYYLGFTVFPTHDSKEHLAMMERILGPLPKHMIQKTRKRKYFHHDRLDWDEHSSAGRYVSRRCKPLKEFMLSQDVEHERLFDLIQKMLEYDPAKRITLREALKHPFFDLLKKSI

Tm shift, active:
Nc1nc(Nc2ccccc2)sc1C(=O)c1ccc(F)cc1 3.2 Celsius
COc1ccc(Nc2nc(N)c(C(=O)c3ccc(OC)cc3)s2)cc1 4.5 Celsius
Nc1nc(Nc2cccc(Cl)c2)sc1C(=O)c1ccc(F)cc1 4 Celsius
COc1ccc(Nc2nc(N)c(C(=O)c3ccc(Cl)cc3)s2)cc1 4.4 Celsius

Same assay, conditions: at 10 µM, protein 2 µM, buffer 10 mM HEPES, NaCl 150 mM, stronger effect = higher value

Tm shift, active:
N=C(N)SCCCn1cc(C2=C(c3c[nH]c4ccccc34)C(=O)NC2=O)c2ccccc21 10.3 Celsius
O=c1c(O)c(-c2ccc(O)cc2)oc2cc(O)cc(O)c12 5.97 Celsius
COc1cc2ncnc(Nc3cccc(O)c3)c2cc1OC 4.15 Celsius
O=c1cc(-c2ccc(O)c(O)c2)oc2cc(O)cc(O)c12 5.77 Celsius
O=Nc1c(-c2c(O)[nH]c3ccc(I)cc23)[nH]c2ccccc12 5.14 Celsius
O=C1C(=O)C(c2ccc(O)cc2)Oc2cc(O)cc(O)c21 (stereo not drawn) 4.8 Celsius
Cc1c(O)cc(O)c2c1OC(c1ccc(O)c(O)c1)C(=O)C2=O (stereo not drawn) 4.98 Celsius

Same assay, conditions: at 10 µM, protein 2 µM, buffer 10 mM HEPES, NaCl 150 mM, with 50 mM Arg/Glu, stronger effect = higher value

Tm shift, active:
Clc1cccc(Nc2ccn3ncc(-c4ccc5c(c4)OCO5)c3n2)c1 6.85 Celsius
Nc1nc(Nc2ccc(S(N)(=O)=O)cc2)nn1C(=S)Nc1c(F)cccc1F 11.8 Celsius
CCC(CO)Nc1ccc2ncc(-c3ccc(F)c(Cl)c3)n2n1 (stereo not drawn) 5.64 Celsius
CCC(CO)Nc1ccc2ncc(-c3ccc(O)cc3)n2n1 (stereo not drawn) 7.54 Celsius
FC(F)(F)Oc1cccc(-c2cnc3ccc(NC4CCOCC4)nn23)c1 5.17 Celsius

Same assay, conditions: at 10 µM, protein 2 µM, buffer 10 mM HEPES, pH 7.5, NaCl 150 mM, with 50 µM L-Arg/L-Glu (1:1), stronger effect = higher value

Tm shift, active:
c1cncc(-c2cnc3ccc(NC4CCOCC4)nn23)c1 3.3 Celsius
CC(C)[C@@H](CO)Nc1ccc2ncc(-c3cccc(Cl)c3)n2n1 3.9 Celsius
Cc1cc(Nc2nc(-c3ccccc3)nc3ccccc23)n[nH]1 5.8 Celsius
CC(C)[C@@H](CO)Nc1ccc2ncc(-c3cccc(O)c3)n2n1 4.2 Celsius
OCC(O)CCO/N=C1/C(c2c(O)[nH]c3ccccc23)=Nc2ccccc21 (stereo not drawn) 7.7 Celsius
Fc1ccc(-c2cnc3ccc(NC4CCOCC4)nn23)cc1 5.3 Celsius
COCCNc1ccc2ncc(-c3cccc(Cl)c3)n2n1 3.6 Celsius
NS(=O)(=O)c1ccc(Nc2nc(OCC3CCCCC3)c3[nH]cnc3n2)cc1 3.9 Celsius
CCC(CO)Nc1ccc2ncc(-c3cccc(CO)c3)n2n1 (stereo not drawn) 5.3 Celsius
CC(C)[C@@H](CO)Nc1ccc2ncc(-c3cccc(OC(F)(F)F)c3)n2n1 4.6 Celsius
CC(C)[C@@H](CO)Nc1ccc2ncc(-c3cccc(F)c3)n2n1 3.9 Celsius
CCC(CO)Nc1ccc2ncc(-c3ccc(C(=O)O)cc3)n2n1 (stereo not drawn) 4.8 Celsius
CCC(CO)Nc1ccc2ncc(-c3cccc(C(C)=O)c3)n2n1 (stereo not drawn) 6.1 Celsius
Nc1cccc(-c2cnn3ccc(Nc4cccc(Cl)c4)nc23)c1 3.6 Celsius

Same assay, conditions: at 10 µM, protein 2 µM, buffer 10 mM HEPES, pH 7.5, NaCl 150 mM, with 50 mM Arg/Glu, stronger effect = higher value

Tm shift, active:
NC(=O)c1ccc(-c2nc(-c3ccc4c(c3)OCCO4)c(-c3ccccn3)[nH]2)cc1 6.3 Celsius
CN(C)S(O)(O)c1ccc2c(c1)/C(=C/c1cc3c([nH]1)CCCC3)C(=O)N2 4.8 Celsius
Cn1cc(/C=C2\C(=O)Nc3ccc(S(N)(=O)=O)cc32)c2ccccc21 3.6 Celsius
